Laboratory results: PubChem BioAssay (NCI)
About 79,000 compounds went through this panel and 15% of them were active in at least one assay; those are over-represented in the sample as a whole. Calls of active or inactive are those of the source. No stated cut-off is given here; in the data, active means growth inhibition above about 70%; inactive means the rest.

Assay: NCI Yeast Anticancer Drug Screen. Data for the mlh1 rad18 strain (AID 175)
Conditions: S. cerevisiae mlh1 rad18 strain growth inhibition; at 50.0 µM; stronger effect = higher value
In short: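 Growth inhibition of the yeast strain was measured after compound exposure and expressed relative to vehicle-treated controls. The strain carries defined defects in DNA damage repair.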

For `COc1ccc(-c2cc3ccccc3c(=O)n2Cc2ccccc2)cc1`, which growth inhibition is on record?
The growth inhibition was 79.3% (active).

Which growth inhibition does the source give for `CN(C)CCCNCC(=O)Nc1ccc(S(=O)(=O)c2ccc(NC(=O)CNCCCN(C)C)cc2)cc1` here?
Its growth inhibition is 90.2% (active).

For `O=C1NN=C(c2ccc(Cl)cc2)CC1C1C(=O)N(c2ccccc2)N=C1c1ccccc1` (stereo unspecified), which growth inhibition is on record?
The growth inhibition was 98.3% (active).

Which growth inhibition does the source give for `Cc1ccc(S(=O)(=O)NCCSSCCNS(=O)(=O)c2ccc(C)cc2)cc1` here?
The growth inhibition was 95.4% (active).

With `O=C(CC(=O)c1ccccc1)CC(=O)c1ccccc1Br` as the compound, how does the growth inhibition read?
Its growth inhibition is 96.5% (active).

Which growth inhibition does the source give for `Nc1ncc2ccccc2c1-c1ccc(NC(=O)CCCl)cc1` here?
Its growth inhibition is 45% (inactive).

Which growth inhibition does the source give for `CC1=NC(=Cc2cccc(Cl)c2)C(=O)N1n1c(-c2ccccc2)nc2ccccc2c1=O` here?
Its growth inhibition is 81.7% (active).

With `CCCOC(=O)CCCC(=O)N(CC)CC` as the compound, how does the growth inhibition read?
The growth inhibition was 19.5% (inactive).

For `C=C1C(=O)[C@@]23CC[C@H]4[C@@](C)(CCC[C@@]4(C)C(=O)OC)[C@@H]2CC[C@]1(O)C3`, which growth inhibition is on record?
Its growth inhibition is 90.8% (active).

Which growth inhibition does the source give for `CCCCN(CCCC)CCC(=O)c1ccc2c(ccc3ccccc32)c1` here?
The growth inhibition was 98.8% (active).

With `CC1CCC2(C)C(CC=C(C=O)C2(O)C=O)C12CO2` (stereo unspecified) as the compound, how does the growth inhibition read?
The growth inhibition was 93.5% (active).

Which growth inhibition does the source give for `CN(C)CC1CC/C(=C\c2ccc(Cl)c(Cl)c2)C1=O` (stereo unspecified) here?
Its growth inhibition is 90.2% (active).

With `CCS(=O)(=O)c1ccc(NC(=O)OC2CCCCCCC2)cc1` as the compound, how does the growth inhibition read?
The growth inhibition was 91.6% (active).

With `CC(=O)OC1CCCCCCCCCCC12OCCO2` (stereo unspecified) as the compound, how does the growth inhibition read?
Its growth inhibition is 92% (active).

With `CC(=O)OCc1cc2c(s1)C(=O)c1sccc1C2=O` as the compound, how does the growth inhibition read?
The growth inhibition was 89% (active).

Which growth inhibition does the source give for `O=C1C=CC(=O)c2nc3ccccc3nc21` here?
Its growth inhibition is 91% (active).

With `Cc1ccccc1C1c2c(C)cccc2C(=O)CC1CC(=O)O` (stereo unspecified) as the compound, how does the growth inhibition read?
The growth inhibition was 81.6% (active).

For `CCOC(=O)c1c(N)sc2c1CCCCC2`, which growth inhibition is on record?
Its growth inhibition is 61.1% (inactive).

Which growth inhibition does the source give for `CCCCC(O)CCCC` here?
The growth inhibition was -7.1% (inactive).

Which growth inhibition does the source give for `Nc1nn2c(C(Br)Br)cc(C(Br)Br)nc2c1[N+](=O)[O-]` here?
Its growth inhibition is 99.5% (active).

Which growth inhibition does the source give for `COC(=O)c1n[nH]c(C(C)C)c1N=NN(C)C` here?
Its growth inhibition is 99.2% (active).
